Several values for one entry are separate records, joined by “and”; a condition that tells them apart may be missing. Equal values may be shown once. This is part of a sample that, as a whole, favours compounds with a hit. Of some 83,000 tested, about 20% had one in any assay.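 A percent growth of 40 corresponds to 60% growth inhibition; 0 means no net growth; -100 means all cells died. Active threshold: below 10.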 A number with no mark means an inactive call.

For this test, the system named is SK-OV-3 ovarian. As to the kind of experiment: NCI-60 one-dose screen, 48 h (100 = growth as untreated, 0 = no growth, -100 = all killed). Conditions: 10 µM unless noted.
On to `COc1cc(Cl)cc(-c2nn(C(=O)NS(=O)(=O)c3ccc(Cl)cc3)cc2-c2ccncc2)c1`, for which the growth is 84.7%.

Take `C[C@@H]1O[C@@H](O[C@H]2[C@@H](OC(=O)[C@]34CCC(C)(C)C[C@H]3C3=CC[C@@H]5[C@@]6(C)C[C@H](O)[C@H](O[C@@H]7O[C@H](CO)[C@@H](O)[C@H](O)[C@H]7O)[C@@](C)(CO)[C@@H]6CC[C@@]5(C)[C@]3(C)C[C@H]4O)OC[C@@H](O)[C@@H]2O)[C@H](O)[C@H](O[C@@H]2OC[C@@H](O)[C@H](O[C@@H]3OC[C@](O)(CO)[C@H]3O[C@@H]3OC[C@@H](O)[C@H](O)[C@H]3O)[C@H]2O)[C@H]1O[C@@H]1OC[C@](O)(CO)[C@H]1O`: the growth was 93.9%.

For the molecule `Cc1c(O)c(O)cc2c3c(oc12)CC(c1ccc2c(c1)OCO2)CC3=O` (centres undefined), the growth is 85.4%.

Turning to `COc1cc(F)c(/C=C/c2cc(/C=C/c3cc(OC)c(OC)cc3F)n(-c3cc(F)cc(F)c3)n2)cc1OC`, the growth was 108%.

In the case of `CN1CCN(CCCN2c3ccccc3Sc3ccc(Cl)cc32)CC1`, the growth is 99%.

For the molecule `O=C(N=Nc1c(O)[nH]c2ccccc12)Nc1ccccc1Cl`, the growth was 94.4%.

On to `OCCN1CCN(CC/C=C2\c3ccccc3Sc3ccc(Cl)cc32)CC1`, for which the growth was 77.8% and 77.2%.

On to `COc1nc2ccc(C)cc2cc1/C=[N+](\[O-])c1ccccc1`, for which the growth is 79.9%.

Regarding `O=C(CCN1CCOCC1)Nc1cccc(-n2cc(-c3ccncc3)c(-c3ccc(Cl)c(O)c3)n2)c1`, the growth is 25.1%.

These data come from PubChem BioAssay (NCI).
